Of roughly 8,800 targets only a part is listed; those with a hit were picked by preference. About 0.5% of all pairs of compound and target were hits.
What follows are targets tested with O=C1NC(=O)C(c2cnc3ccccn23)=C1c1cn2c3c(cc(F)cc13)CN(C(=O)N1CCCCC1)CC2 (assay: log2 fold change, soluble protein after heating vs DMSO (PISA); higher = thermal stabilisation; K562 lysate, 10 uM; active = over 0.2 and 3.5 SD of the protein, either way, in both replicates (recomputed)).
How it was run: (§1)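 K562 pellets were dounce-homogenised in PBS pH 7.4 with 1 mM MgCl2, and the crude extract at 1 mg/mL protein was treated with 10 μM compound for 30 min. Aliquots were heated for 3 min across 48°C-58°C, pooled, and brought to 0.5% NP-40 at 4°C; soluble protein was the supernatant after 21,000xg for 90 min. Soluble protein was quantified by TMTpro 16plex LC-MS/MS with channel sums equalised, and reported as log2 fold change in thermal stability against DMSO controls, with values from duplicates.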

Sequence of UniProt Q15021 (Q15021 whole entry, looked up): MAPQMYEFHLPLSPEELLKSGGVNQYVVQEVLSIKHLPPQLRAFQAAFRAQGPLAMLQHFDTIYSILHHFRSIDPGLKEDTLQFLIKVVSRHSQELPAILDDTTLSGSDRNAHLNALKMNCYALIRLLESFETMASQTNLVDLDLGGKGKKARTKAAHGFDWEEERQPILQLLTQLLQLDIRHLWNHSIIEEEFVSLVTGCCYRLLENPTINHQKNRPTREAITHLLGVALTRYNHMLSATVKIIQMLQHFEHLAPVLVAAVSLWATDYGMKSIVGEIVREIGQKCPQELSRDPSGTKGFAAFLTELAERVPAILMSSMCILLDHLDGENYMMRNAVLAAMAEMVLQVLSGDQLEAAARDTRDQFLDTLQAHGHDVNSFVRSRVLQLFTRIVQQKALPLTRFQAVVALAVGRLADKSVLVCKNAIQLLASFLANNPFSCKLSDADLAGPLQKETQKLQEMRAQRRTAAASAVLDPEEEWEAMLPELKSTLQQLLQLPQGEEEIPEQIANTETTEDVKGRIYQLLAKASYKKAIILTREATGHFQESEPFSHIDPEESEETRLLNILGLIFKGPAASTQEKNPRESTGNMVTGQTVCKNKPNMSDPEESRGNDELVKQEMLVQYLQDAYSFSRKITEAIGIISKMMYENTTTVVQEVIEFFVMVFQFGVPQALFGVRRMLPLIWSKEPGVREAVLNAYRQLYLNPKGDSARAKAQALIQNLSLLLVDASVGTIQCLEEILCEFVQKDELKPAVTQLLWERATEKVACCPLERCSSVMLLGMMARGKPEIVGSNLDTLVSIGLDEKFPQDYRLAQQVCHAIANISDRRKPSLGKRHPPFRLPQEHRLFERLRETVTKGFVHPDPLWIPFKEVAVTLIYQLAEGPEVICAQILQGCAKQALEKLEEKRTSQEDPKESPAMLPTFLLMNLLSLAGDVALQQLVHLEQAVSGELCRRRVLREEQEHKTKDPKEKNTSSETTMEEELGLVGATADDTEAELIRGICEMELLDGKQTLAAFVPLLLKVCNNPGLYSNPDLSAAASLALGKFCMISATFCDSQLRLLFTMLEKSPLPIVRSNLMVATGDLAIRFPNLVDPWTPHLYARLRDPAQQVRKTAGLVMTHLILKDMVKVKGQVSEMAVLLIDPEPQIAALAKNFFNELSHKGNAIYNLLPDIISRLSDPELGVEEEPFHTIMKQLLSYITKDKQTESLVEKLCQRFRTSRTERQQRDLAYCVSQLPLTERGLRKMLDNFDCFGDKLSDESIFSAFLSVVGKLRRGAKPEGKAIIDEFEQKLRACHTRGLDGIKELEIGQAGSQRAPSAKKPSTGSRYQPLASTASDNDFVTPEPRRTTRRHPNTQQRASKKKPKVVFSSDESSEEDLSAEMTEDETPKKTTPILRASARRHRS
Sequence of UniProt P40261 (P40261 whole entry, looked up): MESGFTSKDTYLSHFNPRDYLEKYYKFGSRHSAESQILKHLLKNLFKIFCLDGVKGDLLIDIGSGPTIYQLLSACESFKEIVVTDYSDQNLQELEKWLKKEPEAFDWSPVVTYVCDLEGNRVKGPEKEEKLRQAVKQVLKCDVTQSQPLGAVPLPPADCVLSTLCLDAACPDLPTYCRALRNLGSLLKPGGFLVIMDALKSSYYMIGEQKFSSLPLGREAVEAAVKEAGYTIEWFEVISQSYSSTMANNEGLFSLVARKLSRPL
Sequence of UniProt Q9NQR4 (Q9NQR4 whole entry, looked up): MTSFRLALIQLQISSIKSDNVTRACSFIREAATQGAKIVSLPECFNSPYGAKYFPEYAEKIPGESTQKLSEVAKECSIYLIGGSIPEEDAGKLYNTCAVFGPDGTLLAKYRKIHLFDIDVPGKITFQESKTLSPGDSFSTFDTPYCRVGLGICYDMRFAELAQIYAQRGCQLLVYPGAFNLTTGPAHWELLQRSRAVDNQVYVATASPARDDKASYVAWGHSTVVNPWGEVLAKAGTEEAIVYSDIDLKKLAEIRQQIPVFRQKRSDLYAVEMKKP
Sequence of UniProt Q9UFN0 (Q9UFN0 whole entry, looked up): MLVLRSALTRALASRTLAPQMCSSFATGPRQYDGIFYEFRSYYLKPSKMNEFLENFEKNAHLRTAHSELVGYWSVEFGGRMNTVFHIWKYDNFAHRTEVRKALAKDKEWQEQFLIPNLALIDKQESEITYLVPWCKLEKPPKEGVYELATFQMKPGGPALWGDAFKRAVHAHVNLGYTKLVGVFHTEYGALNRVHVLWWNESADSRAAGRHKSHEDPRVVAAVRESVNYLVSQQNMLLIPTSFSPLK
Sequence of UniProt Q9BRA0 (Q9BRA0 whole entry, looked up): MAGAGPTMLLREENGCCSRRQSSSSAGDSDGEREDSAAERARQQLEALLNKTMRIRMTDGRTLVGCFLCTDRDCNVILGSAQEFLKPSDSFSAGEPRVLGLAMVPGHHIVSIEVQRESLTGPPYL
Sequence of UniProt Q96I59 (Q96I59 whole entry, looked up): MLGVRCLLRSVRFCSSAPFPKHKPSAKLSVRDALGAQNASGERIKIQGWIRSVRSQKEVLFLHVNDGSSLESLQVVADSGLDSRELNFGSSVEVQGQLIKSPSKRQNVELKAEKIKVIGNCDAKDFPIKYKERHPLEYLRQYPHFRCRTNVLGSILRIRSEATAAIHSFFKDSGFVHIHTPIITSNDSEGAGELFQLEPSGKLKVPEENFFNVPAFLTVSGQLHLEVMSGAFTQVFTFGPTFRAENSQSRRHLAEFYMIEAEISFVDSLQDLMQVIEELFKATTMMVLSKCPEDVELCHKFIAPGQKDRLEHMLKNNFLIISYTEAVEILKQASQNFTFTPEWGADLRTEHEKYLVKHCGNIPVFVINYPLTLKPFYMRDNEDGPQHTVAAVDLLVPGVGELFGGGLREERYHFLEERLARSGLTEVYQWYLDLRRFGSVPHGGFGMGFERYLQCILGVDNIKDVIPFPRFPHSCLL
Sequence of UniProt P49116 (P49116 whole entry, looked up): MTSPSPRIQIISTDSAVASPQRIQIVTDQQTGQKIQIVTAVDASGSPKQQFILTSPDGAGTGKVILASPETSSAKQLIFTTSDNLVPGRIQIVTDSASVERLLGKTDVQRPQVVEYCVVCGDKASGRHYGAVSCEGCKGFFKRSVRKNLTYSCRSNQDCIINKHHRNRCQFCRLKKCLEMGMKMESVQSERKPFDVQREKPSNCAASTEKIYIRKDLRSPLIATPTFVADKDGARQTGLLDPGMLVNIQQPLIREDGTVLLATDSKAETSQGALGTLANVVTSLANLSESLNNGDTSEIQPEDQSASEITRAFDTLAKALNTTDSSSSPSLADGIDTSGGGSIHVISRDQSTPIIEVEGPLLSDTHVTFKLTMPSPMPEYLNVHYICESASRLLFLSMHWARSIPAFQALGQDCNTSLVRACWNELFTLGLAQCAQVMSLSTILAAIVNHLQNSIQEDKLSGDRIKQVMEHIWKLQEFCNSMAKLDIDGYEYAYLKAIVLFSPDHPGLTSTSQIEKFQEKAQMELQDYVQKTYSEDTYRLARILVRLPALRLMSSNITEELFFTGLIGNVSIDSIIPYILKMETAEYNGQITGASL
Sequence of UniProt Q9BTC8 (Q9BTC8 whole entry, looked up): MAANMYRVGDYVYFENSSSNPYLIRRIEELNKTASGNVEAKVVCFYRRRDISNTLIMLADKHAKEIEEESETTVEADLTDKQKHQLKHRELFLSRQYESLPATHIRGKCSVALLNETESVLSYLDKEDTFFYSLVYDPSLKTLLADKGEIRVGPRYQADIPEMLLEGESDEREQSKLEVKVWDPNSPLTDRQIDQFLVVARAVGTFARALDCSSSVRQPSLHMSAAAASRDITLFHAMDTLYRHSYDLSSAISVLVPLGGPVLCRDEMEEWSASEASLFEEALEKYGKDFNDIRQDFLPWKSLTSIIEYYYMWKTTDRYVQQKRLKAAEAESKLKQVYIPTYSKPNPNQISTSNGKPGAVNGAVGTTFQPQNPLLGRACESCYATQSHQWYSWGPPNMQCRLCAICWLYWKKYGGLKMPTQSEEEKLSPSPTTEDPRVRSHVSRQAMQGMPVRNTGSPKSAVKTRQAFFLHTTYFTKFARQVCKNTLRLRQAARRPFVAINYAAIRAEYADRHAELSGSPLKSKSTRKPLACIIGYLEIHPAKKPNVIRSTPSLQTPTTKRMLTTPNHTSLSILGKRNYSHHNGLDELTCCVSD
Sequence of UniProt Q9H3P2 (Q9H3P2 whole entry, looked up): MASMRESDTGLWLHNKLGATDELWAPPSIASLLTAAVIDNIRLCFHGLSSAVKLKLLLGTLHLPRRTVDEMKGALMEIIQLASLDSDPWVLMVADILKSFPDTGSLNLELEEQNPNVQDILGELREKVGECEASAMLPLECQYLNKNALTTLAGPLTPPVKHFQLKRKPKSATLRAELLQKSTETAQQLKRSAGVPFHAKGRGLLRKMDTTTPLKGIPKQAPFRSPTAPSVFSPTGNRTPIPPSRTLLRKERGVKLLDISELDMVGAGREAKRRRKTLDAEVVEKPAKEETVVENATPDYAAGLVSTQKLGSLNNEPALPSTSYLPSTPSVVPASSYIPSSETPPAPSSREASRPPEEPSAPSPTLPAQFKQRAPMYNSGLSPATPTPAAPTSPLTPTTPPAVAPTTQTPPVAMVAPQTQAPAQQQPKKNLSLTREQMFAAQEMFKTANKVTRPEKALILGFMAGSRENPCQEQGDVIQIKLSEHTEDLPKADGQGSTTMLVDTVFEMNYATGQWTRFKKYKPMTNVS
Sequence of UniProt Q96DH6 (Q96DH6 whole entry, looked up): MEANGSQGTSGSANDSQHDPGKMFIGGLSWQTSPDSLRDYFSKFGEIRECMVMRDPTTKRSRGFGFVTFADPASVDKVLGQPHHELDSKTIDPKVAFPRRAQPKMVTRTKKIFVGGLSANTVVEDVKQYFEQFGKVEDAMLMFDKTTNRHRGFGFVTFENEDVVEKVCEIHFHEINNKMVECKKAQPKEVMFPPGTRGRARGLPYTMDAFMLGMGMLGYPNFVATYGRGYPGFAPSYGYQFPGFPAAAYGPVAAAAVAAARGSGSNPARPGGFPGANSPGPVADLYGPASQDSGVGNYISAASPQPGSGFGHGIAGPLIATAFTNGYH

log2 fold change, inactive:
MSI2 (UniProt Q96DH6) -0.052
NUMBL (UniProt Q9Y6R0) 0.021
NF1 (UniProt P21359) 0.01
NIT2 (UniProt Q9NQR4) -0.007
NAA38 isoform 2 (UniProt Q9BRA0) 0.04
NQO1 (UniProt P15559) 0.023
NNMT (UniProt P40261) 0.03
NCAPG2 (UniProt Q86XI2) -0.016
NARS2 (UniProt Q96I59) -0.029
NCAPD2 (UniProt Q15021) -0.005
MYO1C (UniProt O00159) 0.11
NIPSNAP3A (UniProt Q9UFN0) 0.017
OTUD7B (UniProt Q6GQQ9) 0.194
MT-ND1 (UniProt P03886) 0.015
NR2C2 isoform 2 (UniProt P49116) 0.008
NUDT4 isoform 2 (UniProt Q9NZJ9) 0.018
NT5DC2 isoform 2 (UniProt Q9H857) 0
NCAPH (UniProt Q15003) -0.01
MSH2 (UniProt P43246) -0.022
NBN (UniProt O60934) -0.008
NPTN (UniProt Q9Y639) 0.04
MTA3 (UniProt Q9BTC8) -0.021
MRPS18A isoform 2 (UniProt Q9NVS2) 0.019
NIFK (UniProt Q9BYG3) 0.047
ORC5 (UniProt O43913) 0.011
NUP98 (UniProt P52948) 0.001
NELFA (UniProt Q9H3P2) 0.008
MTOR (UniProt P42345) -0.013
MYO9A isoform 4 (UniProt B2RTY4) -0.03
MYO10 (UniProt Q9HD67) 0.159
NUDT5 (UniProt Q9UKK9) 0.02
ORC3 isoform 2 (UniProt Q9UBD5) 0.052
NUB1 (UniProt Q9Y5A7) 0.031
NAP1L5 (UniProt Q96NT1) -0.049

These targets were tested with c1cn2cc(-c3ccc4cn[nH]c4c3)nc(Nc3ccc(N4CCOCC4)cc3)c2n1 [entospletinib] in the same assay as above.
How it was run: as §1

log2 fold change, inactive:
MSI2 (UniProt Q96DH6) 0.033
NUMBL (UniProt Q9Y6R0) 0.102
NF1 (UniProt P21359) 0.025
NIT2 (UniProt Q9NQR4) 0.004
NAA38 isoform 2 (UniProt Q9BRA0) -0.035
NQO1 (UniProt P15559) -0.027
NNMT (UniProt P40261) -0.004
NCAPG2 (UniProt Q86XI2) 0.009
NARS2 (UniProt Q96I59) -0.079
NCAPD2 (UniProt Q15021) -0.001
MYO1C (UniProt O00159) 0.033
NIPSNAP3A (UniProt Q9UFN0) -0.021
OTUD7B (UniProt Q6GQQ9) -0.04
MT-ND1 (UniProt P03886) 0.121
NR2C2 isoform 2 (UniProt P49116) 0.028
NUDT4 isoform 2 (UniProt Q9NZJ9) -0.023
NT5DC2 isoform 2 (UniProt Q9H857) -0.013
NCAPH (UniProt Q15003) -0.004
MSH2 (UniProt P43246) 0.034
NBN (UniProt O60934) -0.005
NPTN (UniProt Q9Y639) 0.096
MTA3 (UniProt Q9BTC8) 0.012
MRPS18A isoform 2 (UniProt Q9NVS2) -0.052
NIFK (UniProt Q9BYG3) 0.044
ORC5 (UniProt O43913) 0.066
NUP98 (UniProt P52948) -0.012
NELFA (UniProt Q9H3P2) -0.027
MTOR (UniProt P42345) -0.024
NUDT5 (UniProt Q9UKK9) 0.012
ORC3 isoform 2 (UniProt Q9UBD5) 0.013
NUB1 (UniProt Q9Y5A7) 0.001
NAP1L5 (UniProt Q96NT1) 0.071

Reference: the supplement of paper PMC10849652
